Experimental findings from PubChem BioAssay (Tox21) are described below.

The structures appear in SMILES notation. Inconclusive results are not listed. Calls of active or inactive are those of the source. Unless noted, calls follow the shape of the full dose curve.

Experiment [1] is described as follows: Nuclear factor erythroid 2-related factor 2/antioxidant responsive element (Nrf2/ARE) small molecule agonists: qHTS cell viability counter screen in human keratinocytes (AID 1919968; active = well fitted curve in the direction sought with a large enough effect in the repeat runs; an effect the other way counts as inactive or inconclusive; also: nearly all actives have a fitted effect of over 55% in size). The method in brief: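 Stably transfected HaCaT (KeratinoSens), 1,500/well. Test agents in DMSO were applied for 23 h, 37 C/5% CO2. CellTiter-Fluor was incubated 1 h before the fluorescence read.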
For orientation: qHTS replaces the single test concentration by a dilution series.

A short description of experiment [2]: Nuclear factor erythroid 2-related factor 2/antioxidant responsive element (Nrf2/ARE) small molecule agonists: luciferase reporter gene qHTS assay in human keratinocytes (AID 1919969). Also: nearly all actives have a fitted effect of over 35% in size. For orientation: Reporter assays use an easily measured gene product as a stand-in for the process of interest.
The target of experiment [3] is Gonadotropin-releasing hormone receptor (Homo sapiens) (UniProt P30968). Description: Human gonadotropin-releasing hormone receptor (GnRHR) small molecule agonists, calcium flux assay in GnRHR-HEK293 cells (AID 1920063). Also: nearly all actives have a fitted effect of over 35% in size. The method in brief: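 Stable human GnRHR HEK293 line. 18 h plating, then calcium dye for 1 h at 37 C. Agonist-mode compound addition from DMSO stocks; fluorescence monitored 3 min.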
Chain of Gonadotropin-releasing hormone receptor (Homo sapiens) (P30968 whole entry, looked up): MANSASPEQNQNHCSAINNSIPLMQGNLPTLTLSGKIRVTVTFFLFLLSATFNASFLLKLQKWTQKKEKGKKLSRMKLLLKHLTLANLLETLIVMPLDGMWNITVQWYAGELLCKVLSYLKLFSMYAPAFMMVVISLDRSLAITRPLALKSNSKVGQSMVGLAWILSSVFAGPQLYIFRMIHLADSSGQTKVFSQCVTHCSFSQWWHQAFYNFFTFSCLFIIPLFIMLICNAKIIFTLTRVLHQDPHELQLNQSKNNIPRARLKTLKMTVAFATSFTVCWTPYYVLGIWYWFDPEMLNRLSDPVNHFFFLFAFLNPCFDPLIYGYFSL

The target of experiment [4] is KiSS-1 receptor (Homo sapiens) (UniProt Q969F8). Description: Human kisspeptin (KISS1R) small molecule agonists, calcium flux assay in KISS1R-HEK293 cells (AID 1920064; active = well fitted curve in the direction sought with a large enough effect in the repeat runs; an effect the other way counts as inactive or inconclusive). The method in brief: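 After overnight (18 h) culture at 37 C/5% CO2, human KISS1R-HEK293 cells received calcium dye for 1 h, then test compound; emission at 540 nm (excitation 480 nm) was tracked for 3 min.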
Chain of KiSS-1 receptor (Homo sapiens) (Q969F8 whole entry, looked up): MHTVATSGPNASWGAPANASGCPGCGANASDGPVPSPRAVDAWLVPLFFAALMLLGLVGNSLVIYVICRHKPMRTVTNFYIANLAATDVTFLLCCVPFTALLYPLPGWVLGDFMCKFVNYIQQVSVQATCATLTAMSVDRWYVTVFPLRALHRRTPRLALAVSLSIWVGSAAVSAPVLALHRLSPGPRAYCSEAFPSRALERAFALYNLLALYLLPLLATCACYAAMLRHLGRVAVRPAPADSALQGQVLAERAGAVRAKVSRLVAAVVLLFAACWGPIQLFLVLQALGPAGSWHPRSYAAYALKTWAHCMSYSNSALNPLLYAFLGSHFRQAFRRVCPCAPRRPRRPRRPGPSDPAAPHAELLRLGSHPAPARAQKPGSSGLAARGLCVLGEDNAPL
For orientation: Calcium flux is commonly read through the fluorescence of an indicator in the cells.

Experiment [5] is described as follows: G protein-coupled receptor (GPCR) small molecule agonists, calcium flux assay: HEK293 wild type cell line counter screen (AID 1920065). The method in brief: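 Following 18 h incubation at 37 C/5% CO2, plates got calcium dye for 1 h; compounds, ATP or DMSO were then pinned in and fluorescence followed kinetically (480/540 nm).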
A short description of experiment [6]: p53 small molecule agonists, cell-based qHTS assay with human liver microsomes (AID 1963577). Also: potency is read from the fitted curve at half-maximal effect.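 As to activation: p53 response element beta-lactamase reporter cells with liver microsomes plus NADPH.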 The method in brief: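 Reporter activation was measured by LiveBLAzer fluorescence intensity in p53RE-bla cells, which had been exposed to compounds for 16 h at 37 C alongside 0.5 mg/mL human liver microsomes and 0.5 mg/mL NADPH (final concentrations).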
Experiment [7] can be described thus: p53 small molecule agonists, cell-based qHTS assay with rat liver microsomes (AID 1963578). A digest of the protocol:
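Compound in DMSO added to p53RE-bla cells 5 h post-plating; rat microsomes/NADPH 0.5 mg/mL final; 16 h, 37 C; LiveBLAzer 2 h RT.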

A short description of experiment [8]: p53 small molecule agonists, cell-based qHTS assay with human liver microsomes: qHTS cell viability counter screen (AID 1963579). Also: nearly all actives have a fitted effect of over 45% in size. The method in brief: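 HLM-supplemented (0.5 mg/mL final) and NADPH-supplemented (0.5 mg/mL final) p53RE-bla cultures, 4,000 cells per well, were dosed with compounds in DMSO for 16 h at 37 C; luminescent ATP detection (CellTiter-Glo, 30 min, room temperature) quantified surviving cells.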

Experiment [9] is described as follows: p53 small molecule agonists, cell-based qHTS assay with rat liver microsomes: qHTS cell viability counter screen (AID 1963580). Also: nearly all actives have a fitted effect of over 45% in size. A digest of the protocol: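 Cytotoxicity counter screen: intracellular ATP measured by CellTiter-Glo luminescence in the same wells as the beta-lactamase reporter read, on HCT-116 p53RE-bla cells exposed 16 h at 37 C to compounds with rat liver microsomes and NADPH, each 0.5 mg/mL final.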

Experiment [10] is described as follows: p53 small molecule agonists, cell-based qHTS assay: qHTS cell viability counter screen (AID 1963581). Also: nearly all actives have a fitted effect of over 45% in size. The method in brief:
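qHTS counter screen: 16 h compound exposure at 37 C of p53RE-bla HCT-116 cells (4,000 per well, seeded 5 h prior), cell viability by ATP luminescence.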

Experiment [11] can be described thus: p53 small molecule agonists, cell-based qHTS assay (AID 1963582; active = well fitted activation curve with a large enough effect in the signal ratio in the repeat runs, not every such curve was filed as active; the % refers to the signal ratio). The method in brief:
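Measured: fluorescence from cleaved LiveBLAzer substrate. System: p53RE-bla cells, 16 h compound treatment at 37 C, 2 h substrate step at room temperature.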

The target in experiment [12] is 5-hydroxytryptamine receptor 2A (Homo sapiens) (UniProt P28223). Nature of the experiment: 5-hydroxytryptamine receptor 2A (HTR2A) small molecule antagonists, cell-based qHTS assay (AID 1963586). Also: nearly all actives have a fitted effect of over 45% in size. The method in brief: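 CHO cells stably expressing human HTR2A were plated for 18 h at 37 C, then loaded with calcium dye for 1 h. Compounds were preincubated 5 min at room temperature before DOI (4 nM solution) was added. Kinetic fluorescence was read for 3 min.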
Chain of 5-hydroxytryptamine receptor 2A (Homo sapiens) (P28223 whole entry, looked up): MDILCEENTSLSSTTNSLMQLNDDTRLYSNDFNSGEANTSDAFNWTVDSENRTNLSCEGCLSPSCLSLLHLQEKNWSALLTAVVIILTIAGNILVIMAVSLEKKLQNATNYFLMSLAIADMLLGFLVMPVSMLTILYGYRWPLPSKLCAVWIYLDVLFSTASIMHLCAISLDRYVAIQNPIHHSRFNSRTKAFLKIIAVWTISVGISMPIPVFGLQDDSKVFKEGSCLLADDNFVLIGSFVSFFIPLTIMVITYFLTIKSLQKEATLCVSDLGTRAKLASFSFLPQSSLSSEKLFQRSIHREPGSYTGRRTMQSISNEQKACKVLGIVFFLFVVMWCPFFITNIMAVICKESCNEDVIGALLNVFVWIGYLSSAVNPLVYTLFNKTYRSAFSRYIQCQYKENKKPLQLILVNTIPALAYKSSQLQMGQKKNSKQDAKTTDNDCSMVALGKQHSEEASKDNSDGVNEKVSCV

Experiment [13] has the same target. Description: 5-hydroxytryptamine receptor 2A (HTR2A) small molecule agonists, cell-based qHTS assay (AID 1963587). Also: nearly all actives have a fitted effect of over 30% in size. The method in brief: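 CHO cells stably expressing human HTR2A, plated 18 h, loaded with calcium dye 1 h at 37 C. Agonist mode: compounds added and intracellular calcium fluorescence recorded kinetically for 2 min at 1 sec intervals.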
Experiment [14] addresses Muscarinic acetylcholine receptor M1 (Homo sapiens) (UniProt P11229). Description: Cholinergic receptor muscarinic 1 (CHRM1) small molecule antagonists, cell-based qHTS assay (AID 1963588). Also: nearly all actives have a fitted effect of over 40% in size. Also: potency is read from the fitted curve at half-maximal effect. A digest of the protocol:
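Compounds were tested at 15 concentrations in three independent runs. Dye-loaded CHRM1-CHO cells were exposed 5 min at room temperature before stimulation by acetylcholine added at 50nM. Intracellular calcium was read kinetically on FDSS for 3 min.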

Experiment [15] is described as follows: cAMP Responsive Elements (CRE) small molecule antagonists, cell-based qHTS assay (AID 1963591; active = well fitted inhibition curve with a large enough effect in the signal ratio in the repeat runs, not every such curve was filed as active; the % refers to the signal ratio). The method in brief: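 Reporter line CRE-bla HEK 293T in dialyzed-FBS DMEM; cells preincubated 18 h, treated 3 h with compound plus NKH477 (0.25 uM final); LiveBLAzer FRET, 2 h RT.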
For experiment [16], the target named is Beta-2 adrenergic receptor (Homo sapiens) (UniProt P07550). Description: Adrenergic beta2 receptor (ADRB2) small molecule agonists, cell-based qHTS assay (AID 1963593).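 Also: CHO cells stably overexpressing human ADRB2.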 A digest of the protocol: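 CHO cells stably over-expressing ADRB2 were plated overnight at 37C, then dosed with compounds plus a stimulation mix containing 100uM IBMX and 25uM Ro-20-1724 for 0.5hr at room temperature. cAMP was measured by HTRF competition, 1hr.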
Chain of Beta-2 adrenergic receptor (Homo sapiens) (P07550 whole entry, looked up): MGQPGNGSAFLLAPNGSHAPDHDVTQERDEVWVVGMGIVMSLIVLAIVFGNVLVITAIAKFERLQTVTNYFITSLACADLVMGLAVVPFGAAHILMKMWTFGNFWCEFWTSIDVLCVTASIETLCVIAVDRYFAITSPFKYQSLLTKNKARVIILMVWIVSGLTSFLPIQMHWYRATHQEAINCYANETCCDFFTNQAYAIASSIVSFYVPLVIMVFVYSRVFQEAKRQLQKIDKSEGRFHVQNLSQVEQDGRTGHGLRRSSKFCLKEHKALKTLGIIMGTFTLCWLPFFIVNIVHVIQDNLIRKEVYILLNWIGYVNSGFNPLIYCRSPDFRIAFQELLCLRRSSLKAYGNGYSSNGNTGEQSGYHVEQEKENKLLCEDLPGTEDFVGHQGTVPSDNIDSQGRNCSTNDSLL

The target in experiment [17] is D(2) dopamine receptor (Homo sapiens) (UniProt P14416). Description: Dopamine D2 receptor (DRD2) small molecule agonists, cell-based qHTS assay (AID 1963594). Also: nearly all actives have a fitted effect of over 35% in size. A digest of the protocol:
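HEK293 cells stably expressing human DRD2, pre-treated with PDE inhibitor Ro20-1724 (0.1 mM final) and compound 10 min at room temperature, then stimulated with NKH477 (200nM […]) for 30 min. cAMP read by HTRF (665/620 nm).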

Experiment [18] has the same target. Nature of the experiment: Dopamine D2 receptor (DRD2) small molecule antagonists, cell-based qHTS assay (AID 1963595; active = well fitted inhibition curve with a large enough effect in the signal ratio in the repeat runs, with a control signal flat; the % refers to the signal ratio). The method in brief:
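Cells were plated and grown for 24 h at 37 °C. Ro20-1724 (0.1 mM final) went in first, then compound for 10 min. NKH477 (200 nM) with quinpirole (12 nM) followed for 30 min at RT, then HTRF detection reagents for 1 h.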

Experiment [19] in a line: cAMP Responsive Elements (CRE) small molecule agonists, cell-based qHTS assay (AID 1963590). A digest of the protocol: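 Test agents in DMSO were incubated 3 h at 37 C/5% CO2 with CRE-bla HEK 293T cells seeded 18 h earlier; LiveBLAzer B/G FRET substrate was added and read after 2 h at room temperature.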
Experiment [20] concerns the target Beta-2 adrenergic receptor (Homo sapiens) (UniProt P07550). Description: Adrenergic beta2 receptor (ADRB2) small molecule antagonists, cell-based qHTS assay (AID 1963592). Also: series mostly up to about 92 µM; nearly all actives have a fitted effect of over 50% in size. A digest of the protocol:
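Assay format: CHO-ADRB2 cells, 18-20hr seeding at 37C/5% CO2, then compound plus 1nM isoproterenol agonist mix for 0.5hr RT. Homogeneous time-resolved fluorescence cAMP detection after 1hr, expressed as 665/615 nm ratio.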

Chain of D(2) dopamine receptor (Homo sapiens) (P14416 whole entry, looked up): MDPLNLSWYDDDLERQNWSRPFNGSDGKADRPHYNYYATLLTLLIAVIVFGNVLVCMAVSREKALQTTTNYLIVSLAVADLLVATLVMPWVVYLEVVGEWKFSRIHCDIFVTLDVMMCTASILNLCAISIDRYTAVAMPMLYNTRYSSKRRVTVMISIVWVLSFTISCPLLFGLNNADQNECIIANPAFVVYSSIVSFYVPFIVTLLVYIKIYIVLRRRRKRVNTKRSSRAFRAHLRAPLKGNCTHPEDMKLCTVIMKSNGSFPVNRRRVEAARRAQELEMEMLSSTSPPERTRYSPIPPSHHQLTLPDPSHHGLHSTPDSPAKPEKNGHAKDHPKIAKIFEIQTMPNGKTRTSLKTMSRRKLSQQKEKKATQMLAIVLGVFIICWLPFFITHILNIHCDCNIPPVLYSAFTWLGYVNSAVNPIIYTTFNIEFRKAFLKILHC
Chain of Muscarinic acetylcholine receptor M1 (Homo sapiens) (P11229 whole entry, looked up): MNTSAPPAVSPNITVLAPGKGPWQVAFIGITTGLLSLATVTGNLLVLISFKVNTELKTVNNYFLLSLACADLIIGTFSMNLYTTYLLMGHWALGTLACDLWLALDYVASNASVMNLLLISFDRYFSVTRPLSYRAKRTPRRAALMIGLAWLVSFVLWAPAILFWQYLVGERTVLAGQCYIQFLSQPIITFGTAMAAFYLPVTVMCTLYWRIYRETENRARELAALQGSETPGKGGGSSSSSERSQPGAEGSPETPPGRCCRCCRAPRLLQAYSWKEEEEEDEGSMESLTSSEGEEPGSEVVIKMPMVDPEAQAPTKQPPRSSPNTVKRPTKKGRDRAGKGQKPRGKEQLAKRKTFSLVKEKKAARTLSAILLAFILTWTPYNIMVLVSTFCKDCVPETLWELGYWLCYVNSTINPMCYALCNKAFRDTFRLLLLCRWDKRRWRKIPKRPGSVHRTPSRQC

As to `CC(=O)OCCC(C)C`, the Potency entry in experiment [1], in experiment [2], in experiment [3], in experiment [4], in [5] and in experiment [6] was “inactive” in each case. Moreover, the Potency entry in [7], in [8], in [9], in experiment [10], in experiment [11] and in experiment [12] was “inactive” each time. Moreover, the Potency result in experiment [13], in [14], in experiment [15], in experiment [16], in [17] and in experiment [18] was “inactive” throughout.

Take `CC1(C)CC(N=C=O)CC(C)(CN=C=O)C1` (configuration not stated): the Potency result in [1], in experiment [2], in experiment [3], in experiment [4], in experiment [5] and in experiment [6] was “inactive” each time. The Potency entry in experiment [7], in experiment [8], in [9], in [10], in experiment [11] and in experiment [12] was “inactive” each time. Moreover, the Potency entry in experiment [13], in experiment [19], in experiment [15], in experiment [20], in experiment [16] and in [17] was “inactive” throughout. The Potency entry in experiment [18] is “inactive”. Moreover, the Potency in experiment [14] was 17 µM (active).

As to `COc1ccc(C(Cl)=C(c2ccc(OC)cc2)c2ccc(OC)cc2)cc1`, the Potency result in [1], in experiment [2], in experiment [3], in experiment [4], in experiment [5] and in experiment [6] was “inactive” in each case. The Potency result in [7], in [8], in [9], in [10], in experiment [11] and in experiment [12] was “inactive” in each case. Besides, the Potency entry in [13], in experiment [14], in [15], in experiment [20], in experiment [16] and in [17] was “inactive” throughout. For the same compound, in [18], the Potency result is “inactive”.

For the compound `CN(C)C(=O)Nc1ccc(Cl)c(Cl)c1`, the Potency entry in experiment [1], in [2], in [3], in [4], in [5] and in experiment [6] was “inactive” throughout. For the same compound, the Potency result in experiment [7], in experiment [8], in [9], in experiment [10], in experiment [11] and in experiment [12] was “inactive” each time. Further, the Potency result in [13], in experiment [14], in [19], in [20], in [16] and in experiment [17] was “inactive” each time. In addition, the Potency entry in [18] is “inactive”.

In the case of `O=C(OCC1CCC2OC2C1)C1CCC2OC2C1` (configuration not stated), the Potency entry in [1], in [2], in experiment [3], in experiment [4], in experiment [5] and in experiment [6] was “inactive” each time. Further, the Potency entry in [7], in experiment [8], in [9], in experiment [10], in experiment [11] and in experiment [12] was “inactive” each time. Further, the Potency result in experiment [13], in experiment [14], in experiment [19], in experiment [15], in experiment [17] and in experiment [18] was “inactive” in each case.

Consider `O=C1C(c2[nH]c3ccccc3c2O)=Nc2ccccc21`, for which the Potency entry in experiment [1], in experiment [2], in experiment [3], in experiment [4], in experiment [5] and in [6] was “inactive” throughout. The Potency result in experiment [7], in experiment [8], in experiment [9], in experiment [10], in experiment [11] and in [12] was “inactive” in each case. Besides, the Potency entry in experiment [13], in [14], in experiment [19], in experiment [15], in [20] and in [16] was “inactive” throughout. Besides, in experiment [18], the Potency result is “inactive”.

As to `CCCCCCCCC(=O)O`, the Potency entry in experiment [1], in experiment [2], in [3], in experiment [4], in experiment [5] and in experiment [7] was “inactive” throughout. The Potency result in [8], in [9], in experiment [10], in experiment [11], in [12] and in [13] was “inactive” throughout. Besides, the Potency result in experiment [14], in [15], in experiment [20], in [16], in experiment [17] and in experiment [18] was “inactive” each time. Further, in experiment [6], the Potency was 39.5 µM (active).
